Consider 70 molecules from PubChem BioAssay AID488890 (Southern Research Specialized Biocontainment Screening …, 2010).

Structures are written as SMILES. About 1,300 (0.41%) of roughly 320,000 compounds were called active. Another 3% or so got no clear call; they are omitted. The rule behind the calls is not given here. Not all results are given here. Measured potencies and affinities stand elsewhere.

This test is described as follows: growth inhibition of non-replicating M. tuberculosis (AID 488890).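 Note: plate controls were DMSO cells for no effect and high antibiotic wells for full effect.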 As to conditions: Mycobacterium tuberculosis non-replicating, at 25 µM, stronger effect = higher value.
In the case of `Cn1nc(C(=O)N2CCOCC2)c2ccccc2c1=O`, the inhibition was -8.35%. The value for `O=C(COc1ccccc1-c1ccccc1)c1ccccc1` was 50.1%.

For `COc1cc([C@@H]2CC=C(C(=O)O)[C@H](c3ccccc3)N2S(=O)(=O)c2ccc(C)cc2)cc(OC)c1OC`, the inhibition worked out at 12.5%. For `CCN(CC)C(=O)[C@H]1CC(CC(=O)NCCCOC)C(=O)N2CCc3c([nH]c4ccccc34)[C@]12C` (stereo not given in full), the inhibition was -1.9%.

Consider `CC(=O)N1CCN(c2ccccc2NC(=O)COc2cc(C)ccc2C(C)C)CC1`, for which the inhibition worked out at 34.3%. The value for `CCOc1ccc(NC(=O)CCCN2C(=O)C(c3ccccc3)Oc3cccnc32)cc1` (stereo not given) was 3.12%; that for `CC1(C)CC(=O)c2c(Cc3ccccc3)noc2C1` was 3.41%. Consider `CCN(CC)CCn1c2c(c(SCC(=O)NCc3ccccc3)nc1=O)CCC2`, for which the inhibition was 8.95%. `Cc1ccc(S(=O)(=O)NCC(=O)NCC(=O)N(C)Cc2ccc3ccccc3c2)cc1C`: the inhibition came out at 31.9%. The value for `Cc1cc(Br)ccc1OCC(=O)NNC(=O)CCc1ccccc1` was 29%; that for `O=C(COc1ccc(Cl)cc1Br)Nc1ccncc1` was 69.3%. Consider `Cc1cc(Br)ccc1OCC(=O)NNC(=O)Cc1ccccc1`, for which the inhibition was -15.6%.

In the case of `CCc1ccc(OCC(=O)NC(=S)Nc2ccc(F)cc2)c(Br)c1`, the inhibition is 9.95%. Consider `CCCc1nc2oc3c(NCCOCCO)ncnc3c2c2c1COC(C)(C)C2`, for which the inhibition was -8.1%. Turning to `CCCN(CC(=O)Nc1ccc(F)c(F)c1F)CC(=O)Nc1c(C)n(C)n(-c2ccccc2)c1=O`, the inhibition was 37.8%.

Regarding `COc1ccccc1-n1nnnc1SCC(=O)NC1CCCCC1`, the inhibition turned out to be 2.38%. Then `Cc1[nH]c(C)c(S(=O)(=O)Nc2cccc(Cl)c2C)c1C(=O)N1CCCC1`, with 6.67%; and `Cc1ccsc1/C=N/NC(=O)CN1CCN(Cc2ccccc2)CC1`, with -0.88%. As for `O=C(NCC1CCCO1)NC12CC3CC(CC(C3)C1)C2` (stereo not given), the inhibition is -2.4%. The value for `CCOC(=O)N/N=C\c1ccc([N+](=O)[O-])o1` was 59.1%; that for `COc1ccc(C(=O)NCC(=O)N/N=C/c2ccc(C)o2)cc1OC` was 24.5%; that for `Cc1ccccc1OCC(=O)N/N=C/C=C/c1ccccc1` was -6.11%.

With `CCCCCC(=O)N/N=C/c1ccc([N+](=O)[O-])o1`, the inhibition was 73.3%. The value for `COc1ccc(C(=O)NCC(=O)N/N=C/c2ccco2)cc1OC` was -11.6%. Then `O=C(COc1ccccc1[N+](=O)[O-])N/N=C/C=C/c1ccco1`, with 12.5%; and `Cc1cc(C)cc(OCC(=O)N/N=C/c2ccco2)c1`, with 9.16%.

Consider `COC(=O)N/N=C/c1ccc([N+](=O)[O-])o1`, for which the inhibition was found to be 70.7%. Then `COc1ccc(CN2CCNC(=O)C2CC(=O)N(C)Cc2nccn2C)cc1OC` (stereo not given), with -4.39%; and `NS(=O)(=O)c1ccc(CNC(=O)c2ccc3c(c2)OCO3)cc1`, with -8.29%.

Turning to `CC1CCC2C(=O)N(c3cccc(C(=O)Nc4ccc(F)cc4)c3)C(=O)C2C1` (stereo not given), the inhibition was 0.0133%.

For `Cc1cc(C)c[n+](CC(=O)c2ccc(C)c([N+](=O)[O-])c2)c1`, the inhibition came to 11.3%. The value for `COc1ccc(Cl)cc1NC(=O)CN(C)C(=O)/C=C/c1ccco1` was 25.2%. With `CCc1nc2ccccc2n1CC(=O)N1CCN(S(=O)(=O)c2cccc(C(F)(F)F)c2)CC1`, the inhibition is 11.4%.

In the case of `Cc1ccc(NC(=O)C2CCN(C(=O)c3ccc(Cl)cc3)CC2)nc1`, the inhibition was found to be 11.3%.

Turning to `C/C(=N\Nc1ccc(Cl)cc1)c1ccncc1`, the inhibition came to 31.7%.

Turning to `Cc1ccc(NC(=O)CCC(=O)N/N=C/c2ccc([N+](=O)[O-])o2)cc1C`, the inhibition was 8.35%. Then `CCCC(=O)Nc1ccc(C(=O)N/N=C/c2ccc([N+](=O)[O-])o2)cc1`, with 77.6%; and `Cc1ccccc1OCC(=O)N/N=C/c1ccc([N+](=O)[O-])o1`, with 78.1%; and `CCCOc1ccc(CCC(=O)N/N=C/c2ccco2)cc1`, with 64.4%. As to `Cc1ccc(OCC(=O)N/N=C/c2ccco2)cc1`, the inhibition was 36.5%.

Consider `CCCOc1ccc(CCC(=O)N/N=C/c2ccncc2)cc1`, for which the inhibition came out at 25.7%. Then `O=S(=O)(Nc1ccc(Nc2ccccc2)cc1)c1ccc(F)cc1`, with 45.8%; and `O=C(COC(=O)c1ccc2ncsc2c1)NCc1ccccc1Cl`, with 19.4%. As for `CC(=O)Nc1ccc(S(=O)(=O)N2CCSC2C(=O)O)cc1` (stereo not given), the inhibition turned out to be 1.73%. As to `CCN(CC)S(=O)(=O)c1ccc(Oc2ccccc2)cc1`, the inhibition stood at 30.3%. Turning to `COc1ccc2c(Cl)c(C(=O)N/N=C/c3c(C)[nH]c4ccccc34)sc2c1`, the inhibition is -5.52%.

As for `CC(C)C(c1nnnn1Cc1ccccc1)N1CCc2ccccc2C1` (stereo not given), the inhibition came to 11%. The value for `Cc1cccc(N2C(=O)/C(=C/c3ccccn3)SC2=S)c1` was 0.34%. For `Cc1ccc(C)c2[nH]c(=O)c(CCNC(=O)c3ccc(Br)o3)cc12`, the inhibition was -3.61%. The value for `COc1ccc(CCNC(=O)COc2ccc(-c3ccc(C)cc3)cc2)cc1OC` was 25.9%; that for `O=C(Nc1ccc(Cl)c(Cl)c1)Nc1ccc(Br)cc1F` was 75.2%. The value for `O=[N+]([O-])c1ccc(-n2nnnc2-c2ccccc2)cc1` was -9.53%. Then `O=[N+]([O-])c1cccc(-c2nnnn2-c2cccc(F)c2)c1`, with -0.82%; and `CC(C)[C@H](NC(=O)C1CCN(S(=O)(=O)c2ccc(F)cc2)CC1)C(=O)NCc1ccco1`, with 8.72%; and `COc1cc(OC)cc(C(=O)N[C@H](C(=O)OCC(N)=O)C(C)C)c1`, with -12.8%. With `CCNC(=O)N(C)C[C@H]1N[C@@](C)(C(=O)OC)[C@H]2C(=O)N(C)C(=O)[C@@H]12`, the inhibition was determined as 2.38%.

For `CNC(=S)NNc1nc(N2CCOCC2)nc(N2CCOCC2)n1`, the inhibition is -5%. For `Cc1cccc(C(=O)N/N=C2\CS(=O)(=O)N(C)c3ccsc32)c1`, the inhibition worked out at 56.1%. Then `CCCC(=O)N/N=C1\CS(=O)(=O)N(C)c2ccsc21`, with 1.81%; and `Cc1ccc(NC(=O)C2=C(O)c3sccc3N(C)S2(=O)=O)cc1`, with 18.9%; and `CN1c2ccsc2/C(=N/NC(=O)c2c(F)cccc2F)CS1(=O)=O`, with -25.7%.

In the case of `Cc1ccccc1NC(=O)C1C2C=CC(C3CC23)C1C(=O)O` (stereo not given), the inhibition is -10.4%.

As for `Cc1ccc(NC(=O)c2ccc3snnc3c2)cc1C`, the inhibition was -6.47%.

Consider `O=C(CCN1CCN(C/C=C/c2ccccc2)CC1)Nc1ccccc1F`, for which the inhibition is -1.04%. Then `COc1ccc2[nH]c(=O)c(C(=O)O)cc2c1`, with -0.72%; and `O=C(N/N=C/c1ccccn1)c1ccc(NC(=O)c2cccc([N+](=O)[O-])c2)cc1`, with 7.23%; and `O=C(N/N=C/c1ccccn1)c1ccncc1`, with 75.3%.

With `O=C(N/N=C/c1ccc2nccnc2c1)c1cccc([N+](=O)[O-])c1`, the inhibition is -21.3%. Then `O=C(N/N=C/c1ccccn1)c1ccc([N+](=O)[O-])cc1Cl`, with 74.4%; and `CCCCC(CCC(=O)Nc1ccn(-c2ccccc2)n1)C(=O)O` (stereo not given), with -15.5%.

By inhibition is commonly meant the relative decrease from the control value, in per cent.
